From doi:10.1101/2024.03.05.583629

Molecular target: pT7_6His-AlfaTag-ZIF268 (human, UniProt P18146 335-423)
Test: PADIT-seq
Conditions: dsDNA, one strand shown

Sequence	binding signal
CTCGAGGATATCAAGATCTGGCCTCGGCTTCCCACGCGGAACCTCTAGCTAGCCGACTCACTATAGGGATAATCGCCCTGAGCAAAGACC	0.363 ± 0.0983 log2FC
CTCGAGGATATCAAGATCTGGCCTCGGCGCGTGTGCGGGAACCTCTAGCTAGCCGACTCACTATAGGGATAATCGCCCTGAGCAAAGACC	0.312 ± 0.112 log2FC
CTCGAGGATATCAAGATCTGGCCTCGGCGCGTGGCGGGGAACCTCTAGCTAGCCGACTCACTATAGGGATAATCGCCCTGAGCAAAGACC	0.049 ± 0.11 log2FC
CTCGAGGATATCAAGATCTGGCCTCGGCGCGTGGTCCGGAACCTCTAGCTAGCCGACTCACTATAGGGATAATCGCCCTGAGCAAAGACC	0.192 ± 0.0971 log2FC
CTCGAGGATATCAAGATCTGGCCTCGGCGCGTGGGCGGGAACCTCTAGCTAGCCGACTCACTATAGGGATAATCGCCCTGAGCAAAGACC	4.32 ± 0.0557 log2FC
CTCGAGGATATCAAGATCTGGCCTCGGCCGCTGCCGCGGAACCTCTAGCTAGCCGACTCACTATAGGGATAATCGCCCTGAGCAAAGACC	0.0482 ± 0.0994 log2FC
CTCGAGGATATCAAGATCTGGCCTCGGCGCGTGAGCGGGAACCTCTAGCTAGCCGACTCACTATAGGGATAATCGCCCTGAGCAAAGACC	0.00935 ± 0.101 log2FC
CTCGAGGATATCAAGATCTGGCCTCGGCGCGTGGGACGGAACCTCTAGCTAGCCGACTCACTATAGGGATAATCGCCCTGAGCAAAGACC	1.73 ± 0.101 log2FC
CTCGAGGATATCAAGATCTGGCCTCGGCGCGTGGATTGGAACCTCTAGCTAGCCGACTCACTATAGGGATAATCGCCCTGAGCAAAGACC	0.000823 ± 0.102 log2FC
CTCGAGGATATCAAGATCTGGCCTCGGCCGCCCAAACGGAACCTCTAGCTAGCCGACTCACTATAGGGATAATCGCCCTGAGCAAAGACC	0.0706 ± 0.0989 log2FC
